# Source: PubChem BioAssay AID488969 (Vanderbilt High Throughput Screening Facility, 2010)
# In all, about 110,000 compounds were measured (“z-score”: median about -0.1, highest 2% from about 2 on). The list comes from a sample in which the highest values are over-represented; it also holds similar structures and randomly drawn compounds. Calls of active or inactive are those of the source.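 Rule for the calls: active = z-score in the third read window above 3 or below -3; inactive = the rest.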
# Molecular target: Metabotropic glutamate receptor 8 (Rattus norvegicus) (UniProt P70579)
# Experiment: mGluR8 Gi/Go-coupled signaling modulation – cell-based, rat, thallium flux, HTS, primary screen (AID 488969)
# Conditions: HEK293 rat mGluR8, GIRK (G protein-gated inwardly rectifying potassium channel) thallium flux, FluoZin2; at 10 µM; stronger effect = higher value; submaximal glutamate (EC20) added with thallium
# Chain of Metabotropic glutamate receptor 8 (Rattus norvegicus) (P70579 whole entry, looked up): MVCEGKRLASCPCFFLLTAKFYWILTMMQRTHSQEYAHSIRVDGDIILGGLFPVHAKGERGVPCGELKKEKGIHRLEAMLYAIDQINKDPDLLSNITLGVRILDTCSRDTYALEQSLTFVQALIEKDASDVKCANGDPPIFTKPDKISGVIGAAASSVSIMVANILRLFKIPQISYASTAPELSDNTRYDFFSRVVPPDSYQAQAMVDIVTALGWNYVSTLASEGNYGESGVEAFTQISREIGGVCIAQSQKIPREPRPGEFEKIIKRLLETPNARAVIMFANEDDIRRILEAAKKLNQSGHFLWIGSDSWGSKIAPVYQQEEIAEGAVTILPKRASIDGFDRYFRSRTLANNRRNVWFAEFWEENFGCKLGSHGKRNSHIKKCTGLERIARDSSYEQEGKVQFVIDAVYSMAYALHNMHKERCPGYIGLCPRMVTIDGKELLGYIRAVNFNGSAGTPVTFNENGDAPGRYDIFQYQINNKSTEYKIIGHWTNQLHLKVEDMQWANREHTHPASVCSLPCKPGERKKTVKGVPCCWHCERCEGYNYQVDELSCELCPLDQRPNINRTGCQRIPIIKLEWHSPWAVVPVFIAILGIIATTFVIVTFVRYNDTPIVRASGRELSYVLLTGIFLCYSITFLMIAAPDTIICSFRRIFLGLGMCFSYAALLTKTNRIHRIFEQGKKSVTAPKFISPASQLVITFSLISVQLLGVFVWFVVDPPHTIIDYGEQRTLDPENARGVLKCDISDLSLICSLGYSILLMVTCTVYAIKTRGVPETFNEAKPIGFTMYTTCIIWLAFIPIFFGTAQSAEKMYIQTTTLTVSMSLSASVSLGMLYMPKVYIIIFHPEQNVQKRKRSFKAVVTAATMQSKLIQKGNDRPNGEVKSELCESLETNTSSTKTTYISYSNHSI
row,SMILES,z-score
1,O=C(NC(=S)N1CCCc2ccccc21)c1ccc(Cl)cc1,15.6 (active)
2,COc1cccc(C2C(C(N)=O)=C(C)Nc3nc(-c4cccc(Cl)c4)nn32)c1 (stereo not given),-0.342
3,CCOc1ccccc1OCCCC(=O)Nc1sccc1C(N)=O,0.813
4,CCOC(=O)C1CCCN(C(=O)c2cc(=O)c3ccccc3o2)C1 (stereo not given),2.91
5,CCC(=O)Nc1cccc(NC(=S)NC(=O)c2ccccc2)c1,-0.455
6,CCCCOc1ccc(C(=O)N2CC(C)OC(C)C2)cc1 (stereo not given),-0.154
7,CCCCn1c(SCC(=O)Nc2cc(C)on2)nnc1-c1ccco1,1.3
8,O=C(NC(=S)Nc1ccc(N2CCCC2)cc1)c1ccccc1[N+](=O)[O-],0.0592
9,Cn1c(C(=O)NCCN2CCc3ccccc3C2)cc2c(=O)n(C)c3ccccc3c21,2.7
10,Cc1cccc(C)c1NC(=O)C(NC(=O)c1ccccn1)c1ccccc1[N+](=O)[O-] (stereo not given),0.95
11,Cc1ccc(S(=O)(=O)c2nc(C(C)(C)C)oc2N2CCOCC2)cc1,-0.0758
12,CCN1/C(=C2\C(=O)N(C)C(=S)N2C)C=Cc2ccccc21,-0.543
13,COC(=O)Nc1ccc([N+](=O)[O-])cc1OC,-0.117
14,CCc1cccc(CC)c1NC(=O)COC(=O)c1cccc(-c2ccc(OC(C)=O)cc2)c1,-1.91
15,Cc1cccc(-c2noc(CCCC(=O)N3CCOCC3)n2)c1,-0.139
16,O=C(CCn1nc(-c2ccccc2)ccc1=O)N1CCOCC1,0.676
17,O=C(CSC(=S)N1CCOCC1)Nc1nc(=O)c2ccccc2s1,0.0572
18,COc1ccc(OC)c(-c2cc(C(=O)Nc3c(C)nn(Cc4ccccc4Cl)c3C)no2)c1,-0.834
19,COc1ccc(S(=O)(=O)Nc2ccccc2C(=O)NCc2ccco2)cc1,-0.614
20,O=C(NCc1ccc(F)cc1)c1cnc2n(c1=O)CCS2,2.18

row,SMILES,z-score
1,CCN(CC)S(=O)(=O)c1cc(C)c(C)cc1Br,0.329
2,CCOC(=O)c1[nH]c2ccc(OC)cc2c1NC(=S)N1CCN(c2ccc(F)cc2)CC1,0.623
3,O=C(Nc1ccc2c(c1)CCC2)C1COc2ccccc2O1 (stereo not given),0.9
4,Cc1[nH]n(-c2ccc(F)cc2)c(=O)c1/C=N/c1sc2c(c1C#N)CCCC2,13 (active)
5,Cc1cc(Cl)ccc1OCC(=O)NC1CCCC1,0.0341
6,Cc1noc(NS(=O)(=O)c2ccc(NC(=O)CS(=O)(=O)c3ccccc3)cc2)c1C,0.155
7,CCCC(=O)n1nc(-c2ccccc2)nc1N,9.34 (active)
8,COc1ccc(-c2ccc(/C=C3/C(=N)N4C=CSC4=NC3=O)o2)c([N+](=O)[O-])c1,0.455
9,CCn1c(SCC(=O)NCCc2ccc(Cl)cc2)nnc1-c1cccs1,-0.84
10,CCOC(=O)c1c(N)sc2c(OCC)c(Br)ccc12,0.151
11,O=C(O)CCCCNS(=O)(=O)c1ccc(Cl)c(C(F)(F)F)c1,-0.602
12,O=C(O)CCN1C(=O)/C(=C\c2ccc(-c3nc4ccccc4s3)o2)SC1=S,2.49
13,CCOc1ccc(OCC)c(NC(=O)C2CCN(S(=O)(=O)c3cccc4nonc34)CC2)c1,0.0264
14,Cn1c(CCN2CCN(c3ccc(F)cc3)CC2)nc2cc(NC(=O)c3ccco3)ccc21,-2.09
15,COC(=O)c1sccc1NC(=O)COc1ccc(Cl)cc1Cl,-0.26
16,C#CCn1cc(/C=N/NC(=O)c2cc3ccccc3o2)c2ccccc21,-0.24
17,CCCCC1(O)CC(C(F)(F)F)=NN1C(=O)COc1ccccc1 (stereo not given),0.45
18,CC1(C)CNC(=O)C=C(c2ccccc2)C1,-0.176
19,COc1cc(SC#N)ccc1N=Cc1c(C)[nH]n(-c2cccc3ccccc23)c1=O,-0.32
20,CC(Oc1ccc(Cl)cc1Cl)C(=O)NC(=S)N1CCc2ccccc21 (stereo not given),12.9 (active)

row,SMILES,z-score
1,Cc1ccnc(NC(=S)NC(=O)/C=C/c2ccco2)c1,3.2 (active)
2,Cc1cc(C(=O)NNC(=S)NC(C)c2ccccc2)cs1 (stereo not given),-0.281
3,Cc1ccc(S(=O)(=O)N2CCOCC2)cc1NC(=O)CSc1nnc2cc(C)c3ccccc3n12,-1.43
4,S=c1[nH]nc(-c2ccco2)n1/N=C/c1ccc(Cl)cc1,-0.0483
5,CCN(CC)C(=O)CSc1ncnc2c1cnn2Cc1ccccc1,0.13
6,Cc1ccc(S(=O)(=O)NCc2c(-c3ccccc3)c3cc(Cl)ccc3[nH]c2=O)cc1,-0.178
7,C=CCn1cc([N+](=O)[O-])nc1C,-0.339
8,COc1ccc2nc(Nc3nc4cc5c(cc4s3)OCO5)sc2c1,0.175
9,CCOC(=O)/C=C1\CC(=O)Nc2cc(C)c(C)cc2N1,0.197
10,COc1ccc(/C=N/NC(=O)c2ccccc2O)cc1CSc1ccccn1,0.779
11,COCCN=C1Sc2nc3c(C)cccc3cc2CN1Cc1ccco1,0.0241
12,Cc1[nH]n(-c2ccccc2)c(=O)c1/C=N/O,-0.187
13,CCOC(=O)CN1NC2(CCC(C(C)(C)C)CC2)NC1=S (stereo not given),2.66
14,O=C1Nc2ccccc2SC(c2ccccc2)C1O (stereo not given),-0.0924
15,CCn1c(-c2cc3c(C(F)(F)F)nn(C)c3s2)n[nH]c1=S,7 (active)
16,Cc1ccc(S(=O)(=O)N2CCOCC2)cc1C(=O)OCC(=O)Nc1ccc2c(c1)OCO2,-0.412
17,CC1CCN(C(=S)NC(=O)c2ccccc2)CC1,4.42 (active)
18,NC1=NC(=O)/C(=C\c2cccs2)S1,-0.0766
19,O=c1c2ccccc2[nH]c(=S)n1CC1CCCO1 (stereo not given),0.302
20,COc1ccc(NC(=O)Cc2coc3cc(C)c(C(C)C)cc23)cc1S(=O)(=O)N1CCOCC1,-0.503
